# Measured values reported in the supplement of paper PMC9023506.
# Structures can show the parent of a compound that is named as a salt.
# Tests used:
# Details in all cases: 10 µM; exposure time: 3 h pre-incubation + 3 h imaging
# [1] = test system: Danio rerio larvae (5 dpf); assay: habituation to 1-s acoustic pulses, difference vs DMSO (percentage points (treated minus DMSO)); higher = more of the behaviour than the DMSO vehicle control
# Outline: (§1)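 Five-days-post-fertilisation wild-type zebrafish larvae were held in 96-well ProxiPlates and exposed to each library drug at a final 10 µM, diluted 1000× from DMSO stocks into egg water, with 48 larvae per drug. Exposure lasted 3 h before and 3 h during imaging at 28.5 °C, with images taken every 6 s across a 3-h program of rest, moving coloured lines and acoustic pulses. An ImageJ macro scored movement and upper-half location, and each behaviour score is the treated-group mean minus the vehicle-group mean, expressed in percentage points.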
# [2] = test system: Danio rerio larvae (5 dpf); assay: excitability to 1-s acoustic pulses, difference vs DMSO (percentage points (treated minus DMSO)); higher = more of the behaviour than the DMSO vehicle control
# Outline: as §1
# [3] = test system: Danio rerio larvae (5 dpf); assay: activity during period 15 (no stimuli), difference vs DMSO (percentage points (treated minus DMSO)); higher = more of the behaviour than the DMSO vehicle control
# Outline: as §1
# [4] = test system: Danio rerio larvae (5 dpf); assay: activity during first hour (no stimuli), difference vs DMSO (percentage points (treated minus DMSO)); higher = more of the behaviour than the DMSO vehicle control
# Outline: as §1
# [5] = test system: Danio rerio larvae (5 dpf); assay: optomotor response to blue moving lines, difference vs DMSO (percentage points (treated minus DMSO)); higher = more of the behaviour than the DMSO vehicle control
# Outline: as §1
# [6] = test system: Danio rerio larvae (5 dpf); assay: optomotor response to green moving lines, difference vs DMSO (percentage points (treated minus DMSO)); higher = more of the behaviour than the DMSO vehicle control
# Outline: as §1
# [7] = test system: Danio rerio larvae (5 dpf); assay: optomotor response to red moving lines, difference vs DMSO (percentage points (treated minus DMSO)); higher = more of the behaviour than the DMSO vehicle control
# Outline: as §1
# [8] = test system: Danio rerio larvae (5 dpf); assay: startle response to 20-s acoustic pulses, difference vs DMSO (percentage points (treated minus DMSO)); higher = more of the behaviour than the DMSO vehicle control
# Outline: as §1
# [9] = test system: Danio rerio larvae (5 dpf); assay: optomotor response to fast red moving lines, difference vs DMSO (percentage points (treated minus DMSO)); higher = more of the behaviour than the DMSO vehicle control
# Outline: as §1
structure (smiles),measurement,setting,value
C#CCN[C@@H]1CCc2ccccc21 [Rasagiline mesylate],habituation to 1-s acoustic pulses,[1],2.65
same,excitability to 1-s acoustic pulses,[2],-3.66
same,activity during period 15,[3],-1.03
same,activity during first hour,[4],4.92
same,optomotor response to blue moving lines,[5],15.8
same,optomotor response to green moving lines,[6],-10.1
COc1cc2ncnc(Nc3ccc(F)c(Cl)c3)c2cc1OCCCN1CCOCC1 [Iressa],habituation to 1-s acoustic pulses,[1],0.91
same,optomotor response to red moving lines,[7],1.01
same,activity during period 15,[3],-0.986
same,activity during first hour,[4],-5.98
CCCCc1nc(Cl)c(CO)n1Cc1ccc(-c2ccccc2-c2nnn[nH]2)cc1 [Losartan potassium],excitability to 1-s acoustic pulses,[2],5.58
same,optomotor response to red moving lines,[7],-6.11
same,activity during first hour,[4],13
same,optomotor response to green moving lines,[6],-0.568
NS(=O)(=O)c1cc(C(=O)O)c(NCc2ccco2)cc1Cl [Furosemide],activity during first hour,[4],5.98
NS(=O)(=O)Cc1noc2ccccc12 [Zonisamide],habituation to 1-s acoustic pulses,[1],-0.0674
same,optomotor response to red moving lines,[7],13
same,activity during first hour,[4],3.75
same,optomotor response to blue moving lines,[5],3.89
same,startle response to 20-s acoustic pulses,[8],8.21
CC#C[C@]1(O)CC[C@H]2[C@@H]3CCC4=CC(=O)CCC4=C3[C@@H](c3ccc(N(C)C)cc3)C[C@@]21C [Mifepristone],activity during period 15,[3],-2.26
same,activity during first hour,[4],-3.58
same,optomotor response to blue moving lines,[5],11
same,startle response to 20-s acoustic pulses,[8],0.769
same,optomotor response,[9],-1.97
Cc1cn([C@H]2C=C[C@@H](CO)O2)c(=O)[nH]c1=O [Stavudine],habituation to 1-s acoustic pulses,[1],-0.918
same,excitability to 1-s acoustic pulses,[2],3.23
same,optomotor response to red moving lines,[7],9.7
same,activity during first hour,[4],-4.71
C#C[C@]1(O)CC[C@H]2[C@@H]3CCC4=CC(=O)CC[C@@H]4[C@H]3CC[C@@]21CC [Levonorgestrel],habituation to 1-s acoustic pulses,[1],-7.34
same,optomotor response to red moving lines,[7],4.27
same,optomotor response to green moving lines,[6],5.26
same,startle response to 20-s acoustic pulses,[8],-4.51
same,optomotor response,[9],9.62
CN1CCN2c3ncccc3Cc3ccccc3C2C1 (configuration not stated) [Mirtazapine],excitability to 1-s acoustic pulses,[2],0.878
same,optomotor response to red moving lines,[7],-3.88
same,optomotor response to green moving lines,[6],-1.59
same,startle response to 20-s acoustic pulses,[8],-5.94
O=C1CCc2ccc(OCCCCN3CCN(c4cccc(Cl)c4Cl)CC3)cc2N1 [Aripiprazole],excitability to 1-s acoustic pulses,[2],16.5
same,optomotor response to red moving lines,[7],6.21
same,optomotor response to green moving lines,[6],-2.87
Nc1nc(Cl)nc2c1ncn2[C@@H]1O[C@H](CO)[C@@H](O)[C@@H]1F [Clofarabine],optomotor response to blue moving lines,[5],4.47
CCOC(=O)C1=C(COCCN)NC(C)=C(C(=O)OC)C1c1ccccc1Cl (configuration not stated) [Amlodipine besylate],optomotor response to red moving lines,[7],-1.08
same,activity during period 15,[3],3.16
same,optomotor response to green moving lines,[6],-4.86
Cc1ccccc1C(=O)Nc1ccc(C(=O)N2CCCC(O)c3cc(Cl)ccc32)c(C)c1 (configuration not stated) [Tolvaptan],optomotor response to blue moving lines,[5],-0.344
same,optomotor response to green moving lines,[6],10.3
same,startle response to 20-s acoustic pulses,[8],3.71
same,optomotor response,[9],2.23
Cc1ccc(NC(=O)c2ccc(CN3CCN(C)CC3)cc2)cc1Nc1nccc(-c2cccnc2)n1 [Imatinib mesylate],optomotor response to red moving lines,[7],-3.1
same,startle response to 20-s acoustic pulses,[8],5.5
same,optomotor response,[9],1.11
COc1ccc(C[C@@H](C)NC[C@H](O)c2ccc(O)c(NC=O)c2)cc1 [Arformoterol tartrate],optomotor response to red moving lines,[7],-7.51
same,optomotor response to blue moving lines,[5],-4.26
same,startle response to 20-s acoustic pulses,[8],-9.44
O=c1n(CCCN2CCN(c3cccc(Cl)c3)CC2)nc2ccccn12 [Trazodone hydrochloride],habituation to 1-s acoustic pulses,[1],-10.7
same,optomotor response to red moving lines,[7],14.6
same,optomotor response to green moving lines,[6],1.17
CCOC(=O)[C@H](CCc1ccccc1)N[C@H]1CCc2ccccc2N(CC(=O)O)C1=O [Benazepril hydrochloride],habituation to 1-s acoustic pulses,[1],3.08
same,optomotor response to red moving lines,[7],13
same,activity during period 15,[3],4.55
same,startle response to 20-s acoustic pulses,[8],-1.74
same,optomotor response,[9],-1.29
NC(=O)N1c2ccccc2C=Cc2ccccc21 [Carbamazepine],habituation to 1-s acoustic pulses,[1],2.65
same,optomotor response to blue moving lines,[5],12.9
same,optomotor response to green moving lines,[6],-0.434
OCCOCCN1CCN(C2=Nc3ccccc3Sc3ccccc32)CC1 [Quetiapine hemifumarate],habituation to 1-s acoustic pulses,[1],-4.36
same,optomotor response to red moving lines,[7],6.92
same,startle response to 20-s acoustic pulses,[8],-1.65
Brc1c(NC2=NCCN2)ccc2nccnc12,optomotor response to red moving lines,[7],17.8
same,activity during period 15,[3],-19.4
same,optomotor response to green moving lines,[6],10.3
same,startle response to 20-s acoustic pulses,[8],-4.57
same,optomotor response,[9],16.1
CN1CC[C@@H](NC(=O)Nc2ccc(C#N)cc2)C[C@@H]1c1nc2ccccc2[nH]1,optomotor response to red moving lines,[7],-0.356
same,startle response to 20-s acoustic pulses,[8],-5.85
OCc1cc(C(O)CNCCCCCCOCCCCc2ccccc2)ccc1O (configuration not stated) [Salmeterol xinafoate],excitability to 1-s acoustic pulses,[2],12.3
same,optomotor response to red moving lines,[7],5
same,startle response to 20-s acoustic pulses,[8],-5.23
same,optomotor response,[9],-5.49
CCc1c2c(nc3ccc(OC(=O)N4CCC(N5CCCCC5)CC4)cc13)-c1cc3c(c(=O)n1C2)COC(=O)[C@]3(O)CC,optomotor response to red moving lines,[7],-8.71
same,optomotor response to green moving lines,[6],-1.18
CC(C)COCC(CN(Cc1ccccc1)c1ccccc1)N1CCCC1 (configuration not stated) [Bepridil hydrochloride],optomotor response to red moving lines,[7],3.6
same,activity during period 15,[3],13.7
same,startle response to 20-s acoustic pulses,[8],-5.17
CNS(=O)(=O)Cc1ccc2[nH]cc(CCN(C)C)c2c1 [Sumatriptan succinate],optomotor response to blue moving lines,[5],-3.13
CC(=O)Oc1cc2c(s1)CCN(C(C(=O)C1CC1)c1ccccc1F)C2 (configuration not stated) [Prasugrel],optomotor response to red moving lines,[7],5.97
same,optomotor response,[9],-8.05
C[C@@H](O[C@H]1OCCN(Cc2n[nH]c(=O)[nH]2)[C@H]1c1ccc(F)cc1)c1cc(C(F)(F)F)cc(C(F)(F)F)c1 [Aprepitant],optomotor response to red moving lines,[7],-4.19
same,startle response to 20-s acoustic pulses,[8],-6.92
same,optomotor response,[9],7.32
CCCc1nc2c(C)cc(-c3nc4ccccc4n3C)cc2n1Cc1ccc(-c2ccccc2C(=O)O)cc1 [Telmisartan],habituation to 1-s acoustic pulses,[1],-0.195
same,excitability to 1-s acoustic pulses,[2],12.8
same,optomotor response to red moving lines,[7],-8.2
same,optomotor response to green moving lines,[6],-3.99
same,optomotor response,[9],7.51
CC(c1cc2ccccc2s1)N(O)C(N)=O (configuration not stated) [Zileuton],excitability to 1-s acoustic pulses,[2],4.34
same,optomotor response to red moving lines,[7],-7.52
same,activity during period 15,[3],3.35
CO[C@H]1/C=C/O[C@@]2(C)Oc3c(C)c(O)c4c(O)c(c5c(nc6cc(C)ccn65)c4c3C2=O)NC(=O)/C(C)=C\C=C\[C@H](C)[C@H](O)[C@@H](C)[C@@H](O)[C@@H](C)[C@H](OC(C)=O)[C@@H]1C [Rifaximin],excitability to 1-s acoustic pulses,[2],4.07
same,optomotor response to red moving lines,[7],0.313
same,startle response to 20-s acoustic pulses,[8],2.34
